In the library only some 21% were active in any assay of this set; here they are far more common.
HCMV inh: qHTS Assay for inhibitors of the human cytomegalovirus (HCMV); HFF cells, HCMV-luciferase reporter, 72 h; hits give low values; activity change, negative = inhibition, % at 57.5 µM; 410,000 compounds, 4.5% hits; AID 1259415, 2018; in the data active = activity change below about -60%; inconclusive = no clear call, values can overlap the other calls; inactive = above about -39%; also: % is scaled to controls: 0 for no effect and ±100 for the full control effect
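After 16 h attachment at 37C, HFF cells received test compound and HCMV-luciferase (1 PFU/cell); reporter luminescence read 72 h later, data normalized against buffer-only and known inhibitor Salinomycin.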
CHX counter: Cycloheximide Counterscreen for Small Molecule Inhibitors of Shiga Toxin; cell reporter, cycloheximide protein synthesis inhibition counterscreen; max response, %; 300,000 compounds, 12% hits; AID 2314, 2010; in the data active = max response mostly above about 13%, no sharp cut-off; inactive = mostly below about 14%; also: read at 38.3 µM for the half of the compounds with a filed dose; 0% is about no effect
Shiga inhibitor: A qHTS for Small Molecule Inhibitors of Shiga Toxin; Vero cells, Shiga toxin protein synthesis inhibition reporter; inhibition, % at 38.7 µM; 290,000 compounds, 9.2% hits; in the data active = inhibition mostly above about 28%, no sharp cut-off; inactive = mostly below about 43%; also: 0% is about no effect
Pf growth 96h: Primary qHTS for delayed death inhibitors of the malarial parasite plastid, 96 hour incubation. P. falciparum luciferase reporter growth, 96 h. Potency, µM (doses to about 28.7 µM), for inactives: at the highest dose activity change, negative = inhibition, usual class: inhibitors. 320,000 compounds, 6.9% hits. AID 504834, 2011; also: potency is read from the fitted curve at half-maximal effect; % is scaled to controls: 0 for no effect and ±100 for the full control effect
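Two parasite generations (96 h, 37 C, 5% CO2) of compound exposure in infected erythrocytes (0.05% parasitemia, 2% hematocrit). Luciferase-reporter P. falciparum; decreased luminescence indicates inhibited growth, aimed at apicoplast-acting delayed death.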
Pf growth 48h: Primary qHTS for delayed death inhibitors of the malarial parasite plastid, 48 hour incubation | P. falciparum luciferase growth in erythrocytes, 48 h | Potency, µM (series often up to 28.7 µM), without a hit: at the top dose activity change, negative = inhibition, usual class: inhibitors | 310,000 compounds, 5.9% hits; also: potency is read from the fitted curve at half-maximal effect; % is scaled to controls: 0 for no effect and ±100 for the full control effect
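Read-out is firefly luciferase luminescence from an integrated reporter in P. falciparum, so falling signal marks reduced parasite growth. Infected erythrocytes were at 2% hematocrit and 0.1% parasitemia (final) in Albumax-supplemented RPMI 1640.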
HCV inh: qHTS Assay for Inhibitors of Hepatitis C Virus (HCV). Huh7.5.1 HCVcc-Cre infection, luciferase reporter, 44 h. Potency, µM (highest dose often 41.8 µM), without a hit: at the top dose activity change, negative = inhibition, usual class: inhibitors. 340,000 compounds, 3.4% hits. AID 651820, 2012; also: potency is read from the fitted curve at half-maximal effect; % is scaled to controls: 0 for no effect and ±100 for the full control effect
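HCVcc-Cre virus at an moi near 0.5 was added right after compound to cells cultured 4 h from seeding (1,000 cells/well). Luciferase activity was determined 44 h later, 15 min after substrate addition at RT.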
* = called active by the depositor; i = inactive; ? = inconclusive; / = not tested or not shown; + = active, no number. Unless noted, calls follow the shape of the dose curve; as a rule, active = well fitted inhibition curve with a large enough effect; inconclusive = small, poorly fitted or top-dose-only effect, or another doubt; inactive = no such curve, though single readings can be large or run the other way.

SMILES	HCMV inh	CHX counter	Shiga inhibitor	Pf growth 96h	Pf growth 48h	HCV inh
CCN(c1ccccc1)S(=O)(=O)c1ccc(Cl)c(NC(=O)COC(=O)C2CC2C)c1 (stereo unspecified)	?	-3	-7	-2%	-13%	-27%
COc1cc2c(cc1OC)CN(C(=O)c1ccc([N+](=O)[O-])o1)CC2	-28	-3	7	4.1µM*	?	?
Cc1ccc(NC(=O)c2oc3ccc(S(=O)(=O)N4CCC5(CC4)OCCO5)cc3c2C)c(C)c1	-26	/	/	/	/	/
COc1ccc(/C=C/CN2CCC(n3nccc3NC(=O)C3CC3)CC2)cc1	29	8	-2	?	10%	-4%
O=C(Nc1ccc(N2CCN(C(=O)c3ccco3)CC2)cc1)c1cc(Br)ccc1Cl	-33	/	/	10µM*	13µM*	?
COc1ccc(NC(=O)c2ccc3nc(CCc4ccccc4)oc3c2)cc1	35	/	/	/	/	/
COc1cc(OC)c(NC(=O)CC(c2cccs2)N2Cc3ccccc3C2=O)cc1Cl (stereo unspecified)	-36	/	/	/	/	/
CCOc1ccc(C(=O)Nc2cccc([N+](=O)[O-])c2)cc1Br	-24	20*	16	?	?	7.1µM*
CCOc1cccc(C(=O)NC(=S)Nc2cccc(NC(=O)c3ccccc3Cl)c2)c1	?	14*	24	?	-4%	-9%
COc1cccc(-c2nc3c(c(SCC(=O)N4CCOCC4)n2)Cc2c(CO)cnc(C)c2O3)c1	/	0	27	13µM*	?	11µM*
CCOc1ccc2oc(C(=O)NC3CCN(Cc4ccccc4)CC3)c(C)c2c1	?	-3	12	?	13%	?
Cc1ccc2c(CC(=O)NCc3ccccc3)coc2c1C	14	/	/	/	/	/
c1ccc2nc(OCCN3CC3)ccc2c1	-64*	0	11	?	?	?
COC(=O)N/N=C\c1ccc(OC(=O)c2ccco2)cc1	-17	7	12	?	3%	9%
CNC(=O)C1CCC(=O)N1Cc1ccccc1Cl (stereo unspecified)	1	-1	-6	/	31%	3%
COc1ccc(N2C(=O)c3ccccc3NC23CCCC3)cc1	105	31*	44*	191%	195%	8%
CC1(C(=O)NS(=O)(=O)c2ccccc2)CCN1C(=O)COc1ccc(Cl)cc1 (stereo unspecified)	14	/	/	/	/	/
CCCCNC(=O)C1(C)CCCCN1C(=O)c1ccno1 (stereo unspecified)	-5	/	/	/	/	/
Cc1nc(C)c(C(=O)OCC(=O)N(C)c2ccccc2)s1	-5	/	/	18%	7%	-12%
Cc1ccc(S(=O)(=O)NCC(=O)N(c2ccccc2)C(C(=O)NCc2ccccc2)c2ccco2)cc1 (stereo unspecified)	-86*	0	-8	13µM*	-15%	3%
CSCC[C@H](NC(=O)c1ccco1)c1nnc2ccccn12	25	2	-7	50%	22%	15%
COc1ccc(-n2c(C)c(C(C)=O)c3cc(OC(C)=O)ccc32)cc1	-80*	-3	-22	-26%	104%	?
Cc1ccc2oc(=O)c3cnn(CC(=O)Nc4ccccc4N4CCN(C)CC4)c3c2c1	?	-4	-3	?	5%	14µM*
CCOC(=O)c1c(NC2OC(=O)c3c2ccc(OC)c3OC)sc(C(=O)OC(C)(C)C)c1C (stereo unspecified)	20	31*	+	?	?	?
COc1ccc(S(=O)(=O)N2CCCCC2)cc1NC(=O)CCc1cc(OC)c(OC)c(OC)c1	0	/	/	/	/	-8%
Cc1nn(-c2ccccc2)c(/N=C/c2ccccc2O)c1-c1ccccc1	24	80*	+	?	101%	3%
COc1cccc(C(=O)N2CCN(C(=O)C3CC3)CC2)c1	11	-6	19	12µM*	10%	8%
COc1ccccc1Nc1cc(C(=O)NC2CCC(C)CC2)c2ccccc2n1 (stereo unspecified)	-15	/	/	/	/	/
